# Bioassay records (PubChem)
# Tau fluor counter – counter-screen for tau fibril formation inhibitors; hit rate 0.93% among 280,000; Potency, µM (highest dose often 57.7 µM), for inactives: at the highest dose activity change, negative = decrease; tau K18 P301L Alexa594 fluorescence, heparin fibrillization; note: potency is the fitted concentration of half-maximal effect; nearly all actives have a fitted effect of over 55% in size
#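 Human K18 P301L tau (15 uM unlabeled plus 0.24 uM Alexa 594-labeled, final) in 100 mM sodium acetate pH 7 was mixed with compound and 20 uM heparin and incubated 6 hr at 37 C.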
# Sfp PPTase inh – inhibitors of Bacillus subtilis Sfp phosphopantetheinyl transferase; Q9F4F7; hit rate 3.5% among 310,000; Biochemical Sfp PPTase activity, qHTS; Potency, µM, inactives show largest response in the series, negative = inhibition, usual class: inhibitors;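 note: the enzyme is Sfp with the accession as filed and its product quenches rhodamine fluorescence; potency is the fitted concentration of half-maximal effect; 0% = enzyme reaction without inhibitor and -100% = no enzyme wells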
#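 Step 1, compound plus 15 nM Sfp-PPTase, 15 min, room temperature. Step 2, add rhodamine-CoA (5 uM) and BHQ-2-YbbR (12.5 uM). Step 3, read 525/598 nm fluorescence at 0 and 30 min.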
# Tau fibril FP – blocks human tau fibril formation measured by polarization. AID 1468. Potency, µM (top dose mostly 57.7 µM), for the others: at the highest dose activity, negative = inhibition, most hits filed as inhibitors. hit rate 0.39% among 280,000. K18 P301L tau heparin fibrillization, Alexa594 FP, 6 h. P10636; note: potency is the fitted concentration of half-maximal effect; nearly all actives have a fitted effect of over 55% in size
# Target sequence (P10636 561-689 P618L limits assumed): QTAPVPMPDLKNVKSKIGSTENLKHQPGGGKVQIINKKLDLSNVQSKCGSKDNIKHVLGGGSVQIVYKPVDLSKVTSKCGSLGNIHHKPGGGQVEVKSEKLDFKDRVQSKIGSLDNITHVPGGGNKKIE
#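 Quantitative HTS format: compounds meet 15 uM recombinant K18 P301L tau and Alexa 594-tau tracer in 100 mM sodium acetate pH 7; 20 uM heparin triggers fibrillization at 37 C over 6 hr; FP gives the signal.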
# FBPA coupling cs – counter-screen for Giardia aldolase inhibitors: coupling enzyme system | coupling enzyme system counterscreen, AmpLite Red fluorescence | activity change, negative = inhibition, % at 58.2 µM, hits read low | hit rate 0.67% among 290,000; in the data active = activity change below about -30%
#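 First, compound is pin-transferred into glyceraldehyde-3-phosphate coupling-enzyme reagent at 57.5 uM final and held 10 min at RT. Next, substrate, coupling system and AmpLite Red are added. After 20 min RT, fluorescence (525/598 nm) is read.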
# Tau fibril ThT – blocks human tau fibril formation measured by thioflavin T; hit rate 2.1% among 270,000; P10636; Potency, µM (series often up to 57.4 µM), without a hit: at the top dose activity, negative = inhibition, usual class: inhibitors; recombinant tau K18 P301L (four-repeat tau fragment), heparin-induced fibrillization, ThT fluorescence; note: potency is the fitted concentration of half-maximal effect; nearly all actives have a fitted effect of over 55% in size
#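 Heparin-induced fibrillization of the P301L-mutant K18 repeat-domain fragment of human tau was followed by ThT binding in quantitative high-throughput format.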
# Starred values were filed as active, the others as inactive; ? = inconclusive; . = no result shown; ! = a repeat was not active; [ ] = dose if it differs, or a comment. Sampled rows, rich in hits. Any-hit rate of the full collection: about 5.2%. Unless noted, calls come from the whole dose curve; as a rule, active = well fitted curve in the direction sought with a large enough effect; inconclusive = small, poorly fitted or top-dose-only effect, or another doubt; inactive = no such curve, though single readings can be large; an effect the other way counts as inactive or inconclusive. Unless noted, % is set by controls: 0 for no effect and ±100 for the full control effect.
SMILES,Tau fluor counter,Sfp PPTase inh,Tau fibril FP,FBPA coupling cs,Tau fibril ThT
Cc1ccc(/C=C2\C(=O)NC(=O)N(CCc3ccc(F)cc3)C2=O)s1,-19%,-11%,-10%,3,?
CCCN1[C@@H]2C[C@@H](O)CC[C@@H]2C[C@H]1C(=O)OC,-20%,-4%,9%,-4,?
N#C/C(=C\c1ccc(O)c(O)c1)C(=O)NCCCNC(=O)/C(C#N)=C/c1ccc(O)c(O)c1,?,.,8%,.,10µM*
COc1ccc(-c2c3c(=O)n(C)c(=O)n(C)c3c3n2-c2ccccc2NC3c2ccccc2OC)cc1 (stereo not given),-9%,.,10%,.,?
CCCCC/C=C\C/C=C\CCCCCCCCCC(=O)NCCO,-10%,-2%,-6%,2,-8%
Cc1ccc(/C=C2\C(=O)NC(=O)N(CCc3ccc(F)cc3)C2=O)o1,-6%,40µM*,-11%,0,?
Nc1c(C(=O)OCC2CCCO2)c2nc3ccccc3nc2n1Cc1cccs1 (stereo not given),?,?,-15%,-20,?
COc1ccc2o/c(=N\O)c(C(=O)Nc3ccc(C)cc3)cc2c1,-24%,?,-12%,0,16µM*
COP(N)(=O)SC (stereo not given),-3%,-8%,-8%,4,0%
CCOP(=S)(OCC)Oc1ncn(-c2ccccc2)n1,.,?,.,0,.
CN1C(=O)c2ccccc2Sc2ccc(NC(=O)c3ccc(C(F)(F)F)cc3)cc21,-12%,.,?,.,14%
c1ccc2c(CCNC3CCCCC3)c[nH]c2c1,5%,50µM*,7%,-2,2%
O=C1c2ccccc2C(=O)N1SC1CCCCC1,-2%,10µM*,?,0,?
O=C=NCCCCN=C=O,.,8%,.,4,.
O=C(CNC(=O)c1ccc(Br)cc1)NCC(=O)OCC(=O)c1ccc([N+](=O)[O-])cc1,-25%,-30%,?,5,28µM*
COP(=O)(CC(=O)O)c1ccccc1 (stereo not given),-6%,-13%,-15%,3,-4%
CCCOc1ccc(N2C(=O)CC(N3CC=C(c4ccccc4)CC3)C2=O)cc1 (stereo not given),-20%,-2%,?,1,32µM*
O=C1NC(=S)NC(=O)C1C1CCCCC1,-5%,79µM*,?,5,-3%
Oc1ccc(C[C@H]2NCCc3cc(O)c(O)cc32)cc1O,.,71µM*,.,-10,.
N[C@@H](CSCCCO)C(=O)O,.,50µM*,.,.,.
COc1cc(-c2nc3ccc(Cl)cn3c2Nc2ccc3c(c2)OCCO3)ccc1O,10µM*[quencher],.,13%,.,?
CCOCCSc1nc2c(c(-c3cccs3)c1C#N)CC/C2=C/c1cccs1,15%,35µM*,5%,-1,10%
CN1C[C@H](C(=O)N[C@]2(C)O[C@@]3(O)[C@H]4CCCN4C(=O)[C@H](Cc4ccccc4)N3C2=O)C[C@H]2c3cccc4[nH]cc(c34)C[C@@H]21,7.1µM*[quencher],-14%,7%,-1,?
CC(C)CN(CC(C)C)c1ccc(C=C2C(=O)NC(=S)NC2=O)cc1[N+](=O)[O-],?,20µM*,?,-19,25µM*
CC(=O)C1CCC2C3CCC4CC(C)(O)CCC4(C)C3CCC12C (stereo not given),.,25%,.,1,.
SMILES,Tau fluor counter,Sfp PPTase inh,Tau fibril FP,FBPA coupling cs,Tau fibril ThT
CC/C(=N\NC(=S)Nc1ccccc1)c1c(O)[nH]c(=O)[nH]c1=O,-11%,22µM*,?,-1,?
N=C1/C(=C/c2ccc(OC(=O)c3ccco3)cc2)C(=O)N=C2SC=CN12,-14%,15%,2%,-2,?
CCCCOc1ccc(C(C)=O)cc1Cc1c(O)[nH]c(=S)[nH]c1=O,.,?,.,7,.
NC(=NCc1ccc(Cl)cc1)SCCCc1cnc[nH]1,-6%,-2%,-5%,-2,-3%
C=CCN1C(=O)NC(=O)/C(=C/c2ccc(OC)c(COc3ccc(NC(C)=O)cc3)c2)C1=O,-7%,45µM*,6%,0,?
CCOc1ccc2nc(NC(=O)c3cccn(Cc4ccc(C)cc4)c3=O)sc2c1,-2%,.,-6%,.,-1%
CN1CC[C@@]2(C)c3cc(OC(=O)Nc4ccccc4)ccc3N(C)[C@@H]12,?,14%,?,.,32µM*
COc1ccc(CN2C(=O)NC(=O)/C(=C/c3ccc([N+](=O)[O-])o3)C2=O)cc1,?,50µM*,?,-9,8.9µM*
O=C(NC1CCCCC1)c1cn(CCN2CCOCC2)c2cc(Cl)ccc2c1=O,.,3%,.,1,.
Cc1cccc(N2C(=O)NC(=O)/C(=C\C=C\c3ccco3)C2=O)c1,-5%,45µM*,?,4,10µM*
O=C1NC(=O)N(c2cccc(F)c2)C(=O)/C1=C/c1ccc(N2CCOCC2)cc1,-22%,32µM*,-8%,5,?
CCOc1ccc(N2C(=O)/C(=C/c3ccc(C)o3)C(=O)NC2=S)cc1,.,22µM*,.,7,.
COc1cccc(CN2CCc3nc(N4CCN(c5ncccn5)CC4)ncc3C2)c1,-4%,.,-3%,.,?
CN1CCC(n2nccc2N)CC1,-4%,-1%,-2%,2,-7%
C[C@]12CC[C@H]3[C@@H](CC[C@@]45O[C@@H]4C(=O)C(C#N)C[C@]35C)[C@@H]1CC[C@@H]2O (stereo not given in full),.,26%,.,.,.
CC(C)n1c(/C=C\[C@@H](O)C[C@@H](O)CC(=O)O)c(-c2ccc(F)cc2)c2ccccc21,.,47%,.,0,.
CC1OC(OC2C(O)CC(OC3C(O)CC(OC4CCC5(C)C(CCC6C5CCC5(C)C(C7=CC(=O)OC7)CCC65O)C4)OC3C)OC2C)CC(O)C1O (stereo not given),4%,24%,11%,5,-22%
C=C(C=O)C[C@@H]1C[C@H](O)C2OC3C[C@]4(C)OC5/C=C\CC6OC7C(CC=CCC6OC5CCCC4OC3CC2O1)OC1CC2OC3CC(=O)OC3C[C@@H](C)C[C@@]2(C)OC1C[C@@H]7C (stereo not given in full),-15%,-1%,4µM*,-4,3.5µM*
